From PubChem BioAssay
Compounds with a hit are over-represented: about 2.9% of the library has one in this group of screens.
NSD2 HMT inh: NSD2 histone methyltransferase inhibitors, primary screen, biochemical, AlphaScreen, single concentration, set 2 | NSD2 peptide methylation, 120 min | inhibition, % at 12.5 µM | actives 0.54% (n = 310,000) | AID 743445, 2014; in the data active = inhibition above about 50%
Target sequence (O96028 whole entry, looked up): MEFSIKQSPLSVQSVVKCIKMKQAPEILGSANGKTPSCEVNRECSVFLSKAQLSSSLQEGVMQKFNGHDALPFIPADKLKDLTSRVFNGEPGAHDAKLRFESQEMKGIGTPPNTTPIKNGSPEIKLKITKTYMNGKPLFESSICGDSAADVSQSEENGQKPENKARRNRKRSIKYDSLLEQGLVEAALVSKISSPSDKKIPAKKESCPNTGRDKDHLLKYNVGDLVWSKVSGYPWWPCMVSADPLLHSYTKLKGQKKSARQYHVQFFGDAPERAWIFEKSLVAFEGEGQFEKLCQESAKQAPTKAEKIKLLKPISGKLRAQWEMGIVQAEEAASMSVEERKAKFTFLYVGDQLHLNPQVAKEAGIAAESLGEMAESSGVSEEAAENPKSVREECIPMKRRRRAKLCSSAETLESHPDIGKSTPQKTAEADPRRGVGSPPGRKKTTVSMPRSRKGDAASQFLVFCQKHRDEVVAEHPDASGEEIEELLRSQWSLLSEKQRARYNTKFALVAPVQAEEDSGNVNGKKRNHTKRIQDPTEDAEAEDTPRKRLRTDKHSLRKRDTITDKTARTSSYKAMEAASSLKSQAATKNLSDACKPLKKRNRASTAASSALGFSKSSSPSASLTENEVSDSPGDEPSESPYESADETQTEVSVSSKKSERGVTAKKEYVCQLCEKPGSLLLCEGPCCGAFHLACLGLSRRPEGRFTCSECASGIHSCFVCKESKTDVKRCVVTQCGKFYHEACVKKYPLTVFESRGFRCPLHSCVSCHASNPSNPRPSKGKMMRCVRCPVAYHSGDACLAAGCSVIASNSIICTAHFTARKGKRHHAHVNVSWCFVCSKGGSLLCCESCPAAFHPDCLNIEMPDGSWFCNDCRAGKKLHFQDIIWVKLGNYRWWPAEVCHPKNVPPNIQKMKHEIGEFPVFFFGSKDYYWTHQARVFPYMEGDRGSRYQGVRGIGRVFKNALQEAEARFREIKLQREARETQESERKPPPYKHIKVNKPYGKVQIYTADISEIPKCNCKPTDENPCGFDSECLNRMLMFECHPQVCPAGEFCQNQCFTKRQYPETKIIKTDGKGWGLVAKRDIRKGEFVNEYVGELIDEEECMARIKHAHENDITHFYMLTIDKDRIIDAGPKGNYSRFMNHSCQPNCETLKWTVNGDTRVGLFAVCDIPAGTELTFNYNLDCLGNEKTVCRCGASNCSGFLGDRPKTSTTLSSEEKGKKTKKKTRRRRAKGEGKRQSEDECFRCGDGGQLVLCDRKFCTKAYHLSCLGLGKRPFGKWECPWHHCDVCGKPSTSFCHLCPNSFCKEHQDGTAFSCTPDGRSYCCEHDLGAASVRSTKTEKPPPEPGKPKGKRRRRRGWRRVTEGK
TRPM1 prom inh: inhibitors of MITF-dependent TRPM1 promoter reporter, primary screen, cell-based, SK-MEL-5, single point, luciferase. SK-MEL-5 TRPM1 promoter luciferase, 24 h. AID 488899, 2010. inhibition, % at 12.5 µM. actives 0.83% (n = 330,000);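 active = mean inhibition across replicates of 60% or more, whatever share of single replicates reaches that level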
N-glyco inh: increase of ERlucT glycosylation luciferase signal, primary screen, N-linked glycosylation inhibitor project, D54 ERlucT cells, luminescence, set 2 | actives 0.23% (n = 360,000) | D54 ERlucT glycosylation luciferase reporter, 24 h; percent of 100 nM tunicamycin response | AID 588692, 2011 | reporter increase, % at 12.5 µM;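 active = mean luciferase reporter signal, scaled so untreated is 0 and the glycosylation-blocking control 100, at or above a set limit in every replicate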;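 also: luciferase carries N-glycosylation sites so blocking glycosylation raises the light; 0% = median of neutral control wells and 100% = median of 100 nM tunicamycin wells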
PfHsp90 set2: growth inhibition of PfHsp90-expressing yeast, primary screen, antimalarial PfHsp90 inhibitor project, S. cerevisiae, BacTiter-Glo luminescence, single point, set 2. BacTiter-Glo ATP, 48 h; yeast lacking PDR1 and PDR3 efflux regulators. inhibition, % at 9.4 µM. actives 0.32% (n = 310,000). AID 504621, 2011;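 active = every replicate shows inhibition above about 80%, whatever the replicate mean, limit read from the data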;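 also: 0% = DMSO neutral controls and 100% = 20 µM radicicol positive controls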
Wnt act: Wnt/beta-catenin pathway activators, primary screen, cell-based, plate reader, single point | Wnt/beta-catenin reporter cell assay, activator | activation, % at 9.35 µM | actives 1.2% (n = 300,000); in the data active = activation above about 30%, passing the limit was not always enough;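 also: 0% = neutral control wells and 100% = positive control wells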
MITF act: activators of MITF-driven TRPM1 promoter reporter, primary screen, cell-based, SK-MEL-5, luciferase, single point; SK-MEL-5 TRPM1-promoter luciferase, 24 h; % of positive control, neutral wells = 0; activation, % at 12.5 µM; actives 0.75% (n = 300,000); AID 588334, 2011;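 active = mean activation of at least 80% with every replicate also reaching 80%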;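 also: 0% = neutral control wells and 100% = parthenolide positive control wells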
Alpha artifact: AlphaScreen signal interference with preloaded methylated product, dose response, artefact control for NSD2 inhibitor project, biochemical, cherry-picked samples; AID 1053174, 2014; AlphaScreen artifact counterscreen, preloaded methylated H4 peptide; actives 9.4% (n = 1,500); AC35, µM (highest dose often 10 µM), for the others: at the highest dose activity change, negative = signal loss; shares compounds with NSD2 HMT inh; call rule not given here
* hit, by the source's call; / = not tested or not shown; + = active, no number.

SMILES | NSD2 HMT inh | TRPM1 prom inh | N-glyco inh | PfHsp90 set2 | Wnt act | MITF act | Alpha artifact
CCCCCn1c(N)c(C(=O)NCc2cccs2)c2nc3ccccc3nc21 | 82.8* | / | / | / | / | / | 4.4%
c1cc2c(cc1-c1ccc3c(c1)OCO3)CNCc1cnnn1-2 | / | / | 1.1 | / | -1.3 | / | /
O=C(c1cc2ccccc2oc1=O)N1CCC2(CC1)OCCO2 | 64.6* | 3.0 | 2.1 | 5.5 | / | -0.7 | -4.5%
COCCCn1c(N)c(C(=O)NCCC(C)C)c2nc3ccccc3nc21 | 108.7* | -4.5 | 3.1 | 3.9 | / | / | 5.2%
O=c1ccc2cc(O[C@@H]3O[C@H](CO)[C@@H](O)[C@H](O)[C@H]3O)c(O)cc2o1 | / | -7.7 | 0.0 | -3.0 | -0.7 | 9.2 | /
CCOc1cccc(N2C(=O)/C(=C/c3ccco3)C(=O)NC2=S)c1 | 122.8* | 6.1 | 0.4 | 3.5 | -1.1 | / | 2.62µM*
CCOC(=O)CNC(=O)N1Cc2cc(-c3ccc(OC)cc3)ccc2-n2nncc2C1 | / | / | 5.0 | / | -2.1 | / | /
C=C(C)c1cccc(C(C)(C)NC(=O)NC2CN3CCC2CC3)c1 (stereo not given) | 51.0* | 4.0 | -0.3 | -43.7 | / | / | 0.2%
CCn1nc(/C=C/c2ccccc2)nc2c(=O)n(C)c(=O)nc1-2 | + | 103.8* | -19.3 | 74.8 | -1.9 | -103.6 | -1.4%
CCCCn1c(N)c(C(=O)OCC2CCCO2)c2nc3ccccc3nc21 (stereo not given) | 82.9* | 1.4 | 11.5 | 26.9 | -2.3 | -6.1 | 0.6%
COc1ccc(-n2c(/C=C/c3ccc(O)cc3)nc3ccccc3c2=O)cc1 | -3.3 | 4.4 | 1.7 | -10.2 | -3.8 | / | /
COc1cccc(N2C(=O)NC(=O)/C(=C/c3ccc([N+](=O)[O-])s3)C2=O)c1 | 27.6 | -1.2 | 2.5 | 7.4 | -1.2 | / | /
COC(=O)C1=C(c2cccc(C#N)c2)C[C@@H]2CC[C@H]1N2C(=O)N1CCOCC1 | / | -3.7 | 2.8 | 6.2 | -2.1 | 5.3 | /
CCCCNC(=O)c1c(N)n(Cc2ccc3c(c2)OCO3)c2nc3ccccc3nc12 | 68.3* | 11.9 | -0.6 | 25.1 | -1.4 | -14.2 | -6.1%
COc1cccc(NP2(=O)OCC(C)([N+](=O)[O-])CO2)c1 (stereo not given) | 0.4 | 2.9 | -2.4 | 9.8 | -2.8 | 1.7 | /
CCCCn1c(NC(=O)c2ccco2)c(C(=O)OCC)c2nc3ccccc3nc21 | 174.9* | 5.4 | 5.2 | -0.1 | / | -1.9 | 2.2%
COc1ccc(N2C(=O)NC(=O)/C(=C\c3ccc([N+](=O)[O-])s3)C2=O)cc1 | 51.4* | 16.8 | -0.6 | 22.6 | -0.2 | -17.5 | -1.8%
O=C1NC(=S)N(c2ccccc2)C(=O)/C1=C/c1ccco1 | / | 8.6 | 1.1 | 0.3 | -1.5 | / | /
CC(C)N1C(=O)/C(=C/C=C/c2ccco2)C(=O)N(Cc2ccco2)C1=O | 107.3* | 71.3* | 30.3* | -31.2 | 12.2 | -71.9 | 8.46µM*
O=C(NC1CN2CCC1CC2)c1cccc(Cl)c1 (stereo not given) | -1.3 | -13.5 | -6.8 | 5.9 | 0.1 | 10.5 | /
Cc1nc2nc(SCC(=O)N3CCC4(CC3)OCCO4)nn2c(C)c1Cc1ccccc1 | / | 1.9 | -0.9 | -29.7 | 0.1 | -4.1 | /
COC(=O)C1=Nc2ccccc2/C1=C\c1c(O)n(-c2ccc(OC)cc2)c(=O)[nH]c1=O | 3.1 | 17.5 | -1.7 | -18.3 | / | -15.8 | /
COc1ccc(C(=O)C2CCCN(C3CSCCSC3)C2)cc1OC (stereo not given) | 0.0 | -7.8 | -6.1 | -13.0 | -6.2 | 4.0 | /
COc1cccc(O)c1CN1CCCC(C(=O)c2ccccc2SC)C1 (stereo not given) | 1.8 | -10.9 | -0.3 | 23.4 | -3.0 | 5.6 | /
COc1cc(O)cc2c1C(=O)OC(C)CCCC(=O)CCC/C=C\2 (stereo not given) | 54.4* | 1.7 | 2.0 | -0.8 | -1.9 | -2.0 | -1.5%
SMILES | NSD2 HMT inh | TRPM1 prom inh | N-glyco inh | PfHsp90 set2 | Wnt act | MITF act | Alpha artifact
COc1ccc(/C=C2/C(=O)N(Cc3ccco3)C(=O)N(C(C)C)C2=O)cc1 | / | -2.3 | -0.3 | -7.1 | 0.4 | 2.6 | /
COc1cc(/C=C2/C(=O)NC(=O)N(c3ccccc3)C2=O)ccc1O | 6.9 | 2.4 | 3.2 | 10.4 | / | -1.5 | /
CC(C)c1ccc(N2C(=O)NC(=O)/C(=C\C=C\c3ccco3)C2=O)cc1 | 94.2* | / | / | / | -5.6 | / | -8.3%
COC(=O)C1=C(c2c(C)noc2C)C[C@@H]2CC[C@H]1N2C(=O)N1CCC(C)CC1 | / | 8.4 | 0.5 | 2.4 | -0.7 | -7.4 | /
CN(C)C(CNC(=O)Cc1ccc(Br)cc1)c1ccccc1 (stereo not given) | 53.1* | 8.5 | -1.5 | -2.8 | 1.0 | / | -7.5%
COc1ccc(CN2C(=O)NC(=O)/C(=C\c3ccco3)C2=O)cc1 | 50.5* | 13.3 | 2.0 | -19.5 | -13.2 | -10.4 | -11.1%
COC(=O)c1nc(-c2ccc3c(n2)C(=O)C(N)=C(OC)C3=O)c(N)c(-c2ccc(OC)c(OC)c2O)c1C | 55.5* | 100.0* | 5.7 | -14.8 | 0.3 | -97.4 | -1.7%
O=C1NC(=O)N(c2ccccc2)C(=O)/C1=C/c1ccoc1 | 50.7* | 20.6 | 1.6 | -3.2 | -0.3 | -21.8 | -5.9%
COc1ccccc1N1C(=O)NC(=O)C(CCc2ccncc2)(CCc2ccncc2)C1=O | -0.6 | -4.9 | 1.8 | 5.1 | -2.9 | 4.8 | /
CC(C)N1CCOC(c2ccc(O)c(O)c2)C1 (stereo not given) | 2.3 | / | 0.6 | / | -2.4 | / | /
CCOP(=S)(OCC)Oc1cc(C)oc(=O)c1Cl | 2.0 | -7.6 | 0.3 | 7.6 | 0.2 | 7.2 | /
Cc1cc(C)c(Cn2c(C(=O)O)c(C=O)c3ccccc32)c(C)c1 | -0.8 | 0.0 | -1.3 | 24.9 | -0.6 | 1.0 | /
Fc1ccc(Cn2nnnc2C(c2ccc(Cl)cc2)N2CC=C(c3ccc(F)cc3)CC2)cc1 (stereo not given) | 50.8* | -6.0 | -7.7 | 16.9 | -5.1 | 6.4 | -0.7%
COC(=O)C1=Nc2ccccc2/C1=C\c1c(O)n(-c2ccc(Br)cc2)c(=O)[nH]c1=O | 60.6* | 5.9 | 3.0 | -16.2 | -1.6 | -7.1 | -0.2%
Nc1ccncc1Cl | -6.6 | / | -0.7 | -4.2 | 0.1 | / | /
